Experimental findings from PubChem BioAssay are described below.

SMILES strings stand for the structures. Calls of active or inactive are those of the source.

In the test the target is Homeobox protein Hox-A13 (Mus musculus) (UniProt Q62424). Nature of the test: disruptors of Hoxa13 oligonucleotide interaction – biochemical, fluorescence polarization, labeled oligonucleotide, primary screen (AID 1185). As to conditions: Hoxa13:DNA binding, 15 min, higher = more signal, called active from +8 up or from −8 down. For orientation: In fluorescence polarisation assays a small probe gives low polarisation when free and higher when bound to something large.
Chain of Homeobox protein Hox-A13 (Mus musculus) (Q62424 whole entry, looked up): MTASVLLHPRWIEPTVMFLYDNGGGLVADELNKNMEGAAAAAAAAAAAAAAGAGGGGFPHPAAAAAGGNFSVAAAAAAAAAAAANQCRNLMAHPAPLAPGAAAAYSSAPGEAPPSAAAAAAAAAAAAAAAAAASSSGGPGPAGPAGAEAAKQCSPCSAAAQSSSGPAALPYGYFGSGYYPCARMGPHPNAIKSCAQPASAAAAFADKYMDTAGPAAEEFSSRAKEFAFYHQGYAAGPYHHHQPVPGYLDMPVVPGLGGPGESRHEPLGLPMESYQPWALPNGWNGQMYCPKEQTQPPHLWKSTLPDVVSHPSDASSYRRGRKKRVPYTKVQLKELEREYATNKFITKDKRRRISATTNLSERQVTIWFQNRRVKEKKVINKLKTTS
As for `COc1cc([C@@H]2N[C@H](C(=O)O)Cc3c2[nH]c2ccccc32)cc(OC)c1OC`, the z-score is -1.66 (inactive).

Take `CCN1C(C)=C(C(=O)OC)[C@@H](c2ccccc2)N2C(=O)[C@@]3(C(=O)OC)O[C@@]12[C@@H]1C(=O)CCC[C@@H]13`: the z-score is -0.386 (inactive). The same measure for `Cc1ccc(S(=O)(=O)c2cc3oc2CC[C@@H](CO)NC(=O)N(C)Cc2cn(nn2)C[C@H](Cc2ccccc2)NC3=O)cc1`: -4.42 (inactive); for `Cc1ccc(S[C@]2(C(=O)O)CC(=O)N(Cc3ccccc3)[C@@H]2c2ccc(CO)cc2)cc1`: -2.96 (inactive). In the case of `C=CCC(OC(C)=O)[C@@H]1[C@@H](N(Cc2cc3ccccc3o2)C(=O)Cc2ccc(F)cc2)c2cc(OCCCO)ccc2N1C(=O)c1ccc(-c2ccccc2)cc1` (stereo partly specified) it was -1.04 (inactive); in that of `COC(=O)[C@@]1(Cc2ccc(OC)cc2)[C@H]2c3cc(C(=O)N(C)C)n(Cc4ccc(C)c(F)c4F)c3C[C@H]2CN1C(=O)c1ccccc1`, -1.93 (inactive). Turning to `CN1C(=O)C2C=CC(C(O)c3ccc(N(C)C)cc3)N(Nc3ccc([N+](=O)[O-])cc3[N+](=O)[O-])C2C1=O` (stereo unspecified), the z-score is -3.89 (inactive). The same measure for `CN1C2C=C(c3ccc(CO)cc3)C(C3C(=O)N(C(N)=O)C(=O)C32)C1c1cccs1` (stereo unspecified): -5.19 (inactive); for `C#CCCCON=C1C[C@@H](O)[C@@H](O)[C@@H]2[C@@H]3C(=O)N(Cc4ccc5c(c4)OCO5)C(=O)[C@@H]3CC[C@H]12`: -0.469 (inactive). In the case of `C=C(COC)/C(=C/C[C@@H](OC(=O)c1ccncc1)c1ccc(OCCO)cc1)c1cc(C(=O)OC)ccc1OC` it was -4.62 (inactive); in that of `CO[C@H]1COC(=O)[C@H](CCSC)NC(=O)CC=C[C@@H](C)COC(=O)[C@@H](OCc2ccccc2)C=C[C@@H]1C`, 0.26 (inactive); in that of `CN(C)CCCC[C@@H]1NC(=O)[C@@H]2C[C@H](C(=O)O)[C@H](c3ccc(O)cc3)N2C1=O`, 2.19 (inactive). Regarding `O=[N+]([O-])c1ccc(C[n+]2ccc3ccc(O)cc3c2)o1`, the z-score was -5.47 (inactive). Consider `COCCOC(=O)N1C(=O)[C@@]2(c3cc(C#CCNC(N)=O)ccc31)[C@H](c1ccc(OCCO)cc1)N1[C@H](c3ccccc3)[C@H](c3ccccc3)OC(=O)[C@H]1[C@@H]2C(=O)N1CCCCCCC1`, for which the z-score is -11.3 (active). For `CO[C@@H]1COC(=O)CC=C[C@H](C)COC(=O)[C@H](Cc2ccccc2)NC(=O)CC=C[C@H]1C`, the z-score was -0.631 (inactive). `CC(C)=C1C(=O)C(c2ccccc2)=C2CN3C(=O)N(CCc4ccccc4)C(=O)[C@]3(Cc3ccccc3)[C@H]21`: the z-score is -0.972 (inactive). As for `COCCCNC(=O)[C@@]1(Sc2ccc(C)cc2)CC(=O)N(Cc2cc(C(F)(F)F)cc(C(F)(F)F)c2)[C@@H]1c1ccc(CO)cc1I`, the z-score is -1.21 (inactive). In the case of `COc1ccc([Si](C)(C)[C@H]2[C@H](CC(=O)N3Cc4ccccc4C[C@H]3CO)O[C@@]3(C(=O)N(Cc4cccc(N5CCOC5=O)c4)c4ccccc43)[C@@H]2C)cc1` it was -3.02 (inactive).

For `CO[C@@H]1COC(=O)[C@@H]2CCCN2C(=O)CC=C[C@@H](C)[C@H](OC)COC(=O)[C@@H]2CCCN2C(=O)CC=C[C@H]1C`, the z-score is -0.507 (inactive). Turning to `CO[C@H]1O[C@H](CO)[C@@H](OC(=O)CCc2ccccc2)[C@@H]2OC(=O)[C@H](Cc3cccc(Br)c3)C/C=C/C[C@@H](Cc3cccc(Br)c3)C(=O)O[C@@H]12`, the z-score is -2.42 (inactive). The same measure for `CO[C@H]1COC(=O)CC=C[C@H](C)[C@@H](OC)COC(=O)[C@H](Cc2ccccc2)NC(=O)CC=C[C@@H]1C`: -0.426 (inactive); for `CCCC=C(CCC)[C@@H](NC(=O)c1ccccc1)c1ccccc1`: -0.832 (inactive); for `COc1ccc(-c2ccccc2[C@@H]2N[C@H](C(=O)O)CC[C@H]2C)cc1`: 1.08 (inactive). The same measure for `CO[C@@H]1COC(=O)CC=C[C@@H](C)[C@H](OC)COC(=O)CC=C[C@H]1C`: -0.26 (inactive); for `Cc1ccc(S[C@]2(C(=O)NCCCN(C)C)CC(=O)N(C3CCCCC3)[C@@H]2c2ccc(CO)cc2I)cc1`: 0.756 (inactive). In the case of `COCCOC(=O)N1C(=O)[C@@]2(c3cc(C#CCCO)ccc31)[C@H](c1ccc(OCCO)cc1)N1[C@H](c3ccccc3)[C@H](c3ccccc3)OC(=O)[C@H]1[C@@H]2C(=O)NC[C@H](O)c1ccccc1` it was -1.24 (inactive). As for `COCCOC(=O)N1C(=O)[C@@]2(c3cc(C#CCC(C(=O)OC)C(=O)OC)ccc31)[C@H](c1ccccc1OCCO)N1[C@H](c3ccccc3)[C@H](c3ccccc3)OC(=O)[C@H]1[C@@H]2C(=O)N1CCCCCCC1`, the z-score was 2.94 (inactive). For `O=C(CS)NCCCCCNC(=O)[C@H]1C[C@H]2C(=O)N3CCC[C@H]3C(=O)N2[C@H]1c1ccc(O)cc1`, the z-score is -3.01 (inactive).

With `CCOC(=O)C[C@H]1[C@H](OC(=O)c2cc3ccccc3oc2=O)[C@@H](NC(=O)C2CCCCC2)c2cc(OCCCO)ccc2N1C(=O)c1ccc2ccccc2n1`, the z-score is -4.56 (inactive). For `C[C@@H]1CC[C@H]2C(=O)N3CCC[C@H]3C(=O)N2[C@H]1c1ccc(Br)cc1`, the z-score was 0.0636 (inactive).

Consider `O=C1C[C@@](C(=O)NC2CC2)(c2ccc([N+](=O)[O-])cc2)[C@@H](c2ccc(CO)cc2I)N1CC12CC3CC(CC(C3)C1)C2`, for which the z-score is -3.64 (inactive). In the case of `CCC#CCN(Cc1ccccc1Br)[C@H](/C=C/c1ccccc1)[C@@H](O)Cc1ccccc1` it was 0.462 (inactive); in that of `CC(C)(C)OC(=O)CC[C@]1(C(=O)N2CCCCC2)N=C(c2ccc(OCCCO)cc2)O[C@H]1c1ccccc1`, -4.83 (inactive); in that of `C[C@@H]1CC[C@H]2C(=O)N3[C@@H](CC[C@@H](C)[C@@H]3c3cccc(N4CCOCC4)c3)C(=O)N2[C@H]1c1cccc(N2CCOCC2)c1`, -4.07 (inactive). In the case of `C=C(/C(=C/C[C@@H](OC(=O)c1ccncc1)c1ccc(CO)o1)c1cnc2ccccc2c1)C(C)C` it was -4.89 (inactive); in that of `C[C@@H]1NC(=O)CC=C[C@@H](C)[C@@H]2C=C[C@H](O)[C@@H](COC(=O)[C@H](C)NC(=O)CC=C[C@@H](C)[C@@H]3C=C[C@H](O)[C@@H](COC1=O)O3)O2`, 0.881 (inactive).
